# Reference: PubChem BioAssay (NCI)
# The panel holds about 83,000 compounds, 20% with a hit somewhere; the sample as a whole holds those more often.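 Assay: single dose, 48 h. Readout: percent growth (0 = no net growth; negative = cell death). Active: <10.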 A number with no mark means an inactive call. Calls of active or inactive are those of the source.
# Legend:
# Assay in all cases: NCI-60 one-dose screen, 48 h (100 = growth as untreated, 0 = no growth, -100 = all killed)
# Settings in all cases: 10 µM unless noted
# [1] = system: T-47D breast
# [2] = system: BT-549 breast
# [3] = system: MDA-MB-435 melanoma
# [4] = system: SW-620 colon
# [5] = system: MCF7 breast
# [6] = system: HCT-116 colon
# [7] = system: HCC-2998 colon
# [8] = system: KM12 colon
SMILES,growth [1],growth [2],growth [3],growth [4],growth [5],growth [6],growth [7],growth [8]
Cc1ccc(C2=NN(c3ccc(S(=O)(=O)NC(=O)NCc4ccccc4)cc3)C(c3ccc(N(C)C)cc3)C2)c(C)c1 (stereo unspecified),47.3%,40.9%,1% (active),59.5%,28.9%,39.7%,27.7%,34.5%
O=c1[nH]c(-c2cn(-c3ccc(Cl)cc3)nn2)nc2ccccc12,54.4%,79.6%,77.2%,94.4%,99.8%,52%,90%,84.7%
O=C(O)c1cn(C2CC2)c2cc(N3CCN(S(=O)(=O)c4ccc(Cl)c(Cl)c4)CC3)c(F)cc2c1=O,16.3%,-4.65% (active),13%,20.7%,13.5%,3.95% (active),24.8%,14.6%
CCCS(=O)(=O)c1nc(NC2CC2)cc(-c2ccc3c(ccn3C3CC(C)(C)NC(C)(C)C3)c2)n1,-74.3% (active),-35.7% (active),11.5%,-61.6% (active),-80.5% (active),-78.2% (active),1.29% (active),6.05% (active)
Cc1ccc2c(c1)C(=O)C(c1c(-c3[nH]c(=O)c4ccc(C)cc4c3O)c(O)c3ccccc3c1O)=NC2=O,11.9%,32.7%,30.7%,7.11% (active),12.3%,12.9%,62%,18.5%
O=C1CCCCN1CCCCC#Cc1ccccc1C#Cc1ccccn1,92.9%,117%,98.1%,103%,109%,106%,88.5%,111%
CC1(C)OC2COC3(C(=O)O)OC(C)(C)OC3C2O1 (stereo unspecified),90.2%,106%,93.8%,98.2%,99.7%,114%,97.6%,98.4%
CN(C)c1ccc(-c2ccc(-c3ccc(C(=N)N)cn3)o2)cc1,-68.2% (active),-11.8% (active),-84.2% (active),-72.6% (active),-38.1% (active),-62.4% (active),-73.5% (active),-97% (active)
O=C1OC(c2ccccc2)=N/C1=C\c1ccc([N+](=O)[O-])cc1,106%,101%,106%,92.4%,103%,97.8%,108%,94.5%
CC(Br)C(Br)c1cc2c(cc1Br)OCO2 (stereo unspecified),73.7%,100%,97.9%,109%,93.9%,88.5%,96%,103%
CSc1nc(-c2cc3ccccc3o2)cc(-c2ccc(Cl)cc2)c1C#N,24.7%,115%,111%,71.1%,14%,58.8%,85.6%,40.4%
O=C(CNC1CCCCC1)Nc1ccc(-c2nc3ccccc3s2)cc1,69.1%,87.6%,90.4%,100%,28%,77%,87.3%,83.9%
CC(=O)n1cc([C@H]2CC[C@H](c3cn(C(C)=O)c4ccccc34)c3c2[nH]c2ccccc32)c2ccccc21,50.8%,95.2%,93.1%,90.3%,63.7%,63.9%,87.3%,64.4%
CNC(=O)Cc1nc(-c2cccc(NS(=O)(=O)c3c(F)cccc3F)c2F)c(-c2ccnc(Nc3ccccc3)n2)s1,60.2%,103%,48.3%,66.8%,86.2%,9.43% (active),84.6%,70.2%
O=C(Cc1c(F)cccc1Cl)Nc1ccc(S(=O)(=O)Nc2ncccn2)cc1,102%,90.8%,101%,102%,96.2%,102%,97.3%,111%
COc1ccc(C(=O)/C=C/c2cccc([N+](=O)[O-])c2)c(OC)c1,26.6%,4.85% (active),15.2%,-67.4% (active),7.98% (active),-80.1% (active),36.6%,13.2%

SMILES,growth [1],growth [2],growth [3],growth [4],growth [5],growth [6],growth [7],growth [8]
COc1ccc(-c2nc3sccn3c2-c2ccnc(NCCCNS(=O)(=O)c3ccc(C)cc3)n2)cc1,-6.34% (active),42.5%,23.4%,38.6%,34.3%,25%,25.9%,20.6%
O=C1NCC(c2cc3ccccc3[nH]c2=O)Nc2ccccc21 (stereo unspecified),91%,96.3%,107%,102%,103%,92.6%,104%,103%
Cc1cnc(NC(=O)C(Cc2ccccc2)NC(=O)c2ccccc2)s1 (stereo unspecified),87.3%,88.4%,13.2%,80.3%,46.2%,49.7%,73.3%,60.2%
Cc1nc2sccn2c1-c1csc(Nc2ccccc2Cl)n1,41%,40.6%,2.78% (active),33.1%,33.9%,27.8%,63.8%,29.6%
COc1ccc(C2SCC(=O)N2NC(=O)c2ccc(NC(=O)c3ccccn3)cc2)cc1OC (stereo unspecified),97.8%,102%,104%,104%,104%,100%,104%,95.8%
COc1ccc(S(=O)(=O)N2CCN(c3cc4c(cc3F)c(=O)c(C(=O)O)cn4C3CC3)CC2)c(OC)c1,75%,95%,97.7%,105%,98.4%,102%,118%,91.1%
CC(=O)/C=C/c1cc2cc(Cl)ccc2[nH]c1=O,50%,65.5%,94.2%,80.4%,30.5%,48.1%,95.2%,60%
CC(Br)C(OC(=O)c1ccccc1Cl)c1cc2c(cc1Br)OCO2 (stereo unspecified),74.9%,109%,75.3%,84.6%,95.2%,66.6%,90.7%,89%
Cc1cc2c(c(=O)o1)C(c1ccc(OC(=O)N3CCOCC3)cc1)C(C#N)=C(N)O2 (stereo unspecified),102%,104%,105%,108%,98%,104%,99.4%,105%
CCCCCCCCCCCCCCCCC(Br)C(=O)O (stereo unspecified),86.7%,122%,98.4%,116%,92.9%,105%,102%,111%
COc1ccc(OC)c(-c2ccc(-c3ccccc3N)c3[nH]c4ccccc4c23)c1,62.8%,72.5%,105%,80.7%,69.8%,61.6%,102%,72.9%
CC[C@]1(O)C[C@@H]2CN(Cc3c([nH]c4ccccc34)[C@@](C(=O)OC)(c3cc4c(cc3OC)N(C)[C@H]3[C@@](O)(C(=O)OC)[C@H](OC(C)=O)[C@]5(CC)[C@@H]6C[C@@H]6CN6CC[C@]43[C@@H]65)C2)C1,83.3%,-23.1% (active),-40% (active),20.6%,14.8%,2.43% (active),7.42% (active),-9.75% (active)
Cc1cc(NC(=O)COC(=O)c2sc3cc(F)ccc3c2Cl)no1,102%,117%,108%,108%,106%,103%,112%,108%
COc1ccc(/C=C2\C(=O)N(C(=O)c3csc(NC(C)=O)n3)N=C2C)cc1,99.2%,95.9%,106%,106%,88.4%,98.2%,103%,102%
O=S(=O)(NCCCNc1cc(-c2cn(-c3ccccc3)nc2-c2cccc(O)c2)ccn1)c1ccc(Br)cc1,12.5%,7.68% (active),9.98% (active),10.7%,7.31% (active),9.44% (active),-62.4% (active),7.88% (active)
COc1ccc2c(c1)C(C)Cc1c(N(C)C)ncnc1N2C (stereo unspecified),34.7%,17.7%,-5.79% (active),21.4%,19.5%,23.7%,74.6%,23.6%
